Some test systems named below: OVCAR-8 ovarian; OVCAR-5 ovarian; OVCAR-4 ovarian; SK-OV-3 ovarian; IGROV1 ovarian; OVCAR-3 ovarian; HS 578T breast; NCI/ADR-RES ovarian; T-47D breast; BT-549 breast; MDA-MB-435 melanoma; SW-620 colon; HCT-116 colon; HCC-2998 colon; KM12 colon; RPMI-8226 leukemia; MCF7 breast.
What all share (assay): NCI-60 one-dose screen, 48 h (100 = growth as untreated, 0 = no growth, -100 = all killed)
Details in all cases: 10 µM unless noted

Values joined by “and” are separate entries in the source; they are usually repeats but may differ in a detail not shown here. Equal entries are not always repeated. About 83,000 compounds went through this panel and 20% of them were active in at least one assay; those are over-represented in the sample as a whole.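 Interpretation: 100, growth as untreated; towards 0, rising growth inhibition; 0, no net growth; 0 to -100, cell death. Compounds scoring below 10 were considered active.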 Values without a mark were called inactive. Active and inactive are the calls of the source.

Data on seven molecules can be found in PubChem BioAssay (NCI).

On to `COc1cc(Cl)ccc1C`, for which the growth with OVCAR-8 ovarian is 87.5%; with OVCAR-5 ovarian, 71.1%; in the experiment on OVCAR-4 ovarian, 76.4%; in the experiment on SK-OV-3 ovarian, 93.2%; in the experiment on IGROV1 ovarian it was 72.3%; with OVCAR-3 ovarian it was 111%. Besides, the growth was 115% with HS 578T breast; 97.4% with NCI/ADR-RES ovarian; 94.9% with T-47D breast; 102% in the experiment with BT-549 breast; 102% in the experiment with MDA-MB-435 melanoma; 52.8% with SW-620 colon. Also, the growth is 59% with HCT-116 colon, 105% in the experiment with HCC-2998 colon and 92.8% with KM12 colon.

Consider `Clc1ccc2c(c1)N(C1CCCN(Cc3ccccc3)C1)c1ccccc1S2` (centres undefined), for which the growth in the experiment on RPMI-8226 leukemia was 25.9%; in the experiment on OVCAR-8 ovarian, 37.9%; with OVCAR-5 ovarian, 73.4%; in the experiment with OVCAR-4 ovarian, 79.9%; in the experiment with SK-OV-3 ovarian, 26.8%; in the experiment on IGROV1 ovarian, 43.8%. Besides, the growth in the experiment on OVCAR-3 ovarian is 53.3%; in the experiment on HS 578T breast, 14.4%; in the experiment with NCI/ADR-RES ovarian, 24.8%; in the experiment on T-47D breast, 69%; in the experiment with BT-549 breast, 61.2%; with MDA-MB-435 melanoma it was 5.2% (active). Besides, the growth in the experiment on SW-620 colon is 22.6%; in the experiment on MCF7 breast, 18.4%; in the experiment on HCT-116 colon, 12.1%; with HCC-2998 colon, 23%; in the experiment on KM12 colon it was 33.7%.

Regarding `CC(=O)C[n+]1ccccc1Sc1ccc(Cl)cc1`, the growth in the experiment with RPMI-8226 leukemia was 84.7%; in the experiment with OVCAR-8 ovarian, 92.8%; in the experiment on OVCAR-5 ovarian, 148%; in the experiment with OVCAR-4 ovarian, 93.7%; in the experiment on SK-OV-3 ovarian, 109%; in the experiment on IGROV1 ovarian, 101%. For the same molecule, the growth with OVCAR-3 ovarian was 100%; with HS 578T breast, 84.3%; in the experiment with NCI/ADR-RES ovarian, 111%; with T-47D breast, 84.8%; in the experiment on BT-549 breast, 30%; with MDA-MB-435 melanoma, 78%. Also, the growth in the experiment with HCT-116 colon was 81.5%; in the experiment on HCC-2998 colon it was 128%; with KM12 colon, 79.2%.

Regarding `COc1ccc(-n2[nH]c3c(cnc4ccccc43)c2=O)cc1`, the growth was 75.7% and 106% in the experiment with RPMI-8226 leukemia; 101% and 99.7% in the experiment with OVCAR-8 ovarian; 107% and 108% in the experiment with OVCAR-5 ovarian; 111% and 97.6% in the experiment with OVCAR-4 ovarian; 105% and 99.4% in the experiment with SK-OV-3 ovarian; 87.6% and 115% with IGROV1 ovarian. Further, the growth with OVCAR-3 ovarian is 100% and 116%; in the experiment with HS 578T breast, 117% and 97.5%; in the experiment on NCI/ADR-RES ovarian it was 78.5% and 101%; in the experiment on T-47D breast, 88.3%; in the experiment on BT-549 breast, 90% and 95.4%; with MDA-MB-435 melanoma it was 94.7% and 97.3%. The growth was 106% and 103% with SW-620 colon; 90.5% and 95.1% with HCT-116 colon; 69.2% and 107% with HCC-2998 colon; 99.1% and 97.7% in the experiment with KM12 colon.

Take `Cc1ccc([N+](=O)[O-])cc1Br`: the growth in the experiment on RPMI-8226 leukemia is 108%; with OVCAR-8 ovarian it was 91.1%; in the experiment on OVCAR-5 ovarian, 89.9%; in the experiment with OVCAR-4 ovarian it was 105%; in the experiment with SK-OV-3 ovarian, 96.4%; with IGROV1 ovarian, 113%. Also, the growth in the experiment on OVCAR-3 ovarian was 107%; in the experiment on HS 578T breast, 94.8%; in the experiment with NCI/ADR-RES ovarian, 108%; in the experiment on T-47D breast, 89.1%; in the experiment with BT-549 breast, 110%; in the experiment on MDA-MB-435 melanoma it was 85.6%. Also, the growth in the experiment on SW-620 colon is 91.8%; in the experiment with MCF7 breast, 97.6%; with HCT-116 colon, 90.8%; in the experiment with HCC-2998 colon, 117%; with KM12 colon, 103%.

As to `Cc1c(Cl)cc(Cl)c(N)c1Cl`, the growth in the experiment on RPMI-8226 leukemia is 98.1%; in the experiment with OVCAR-8 ovarian, 104%; in the experiment on OVCAR-5 ovarian, 107%; with OVCAR-4 ovarian, 108%; in the experiment on SK-OV-3 ovarian it was 101%; in the experiment with IGROV1 ovarian, 114%. Further, the growth was 112% in the experiment on OVCAR-3 ovarian; 95.3% in the experiment on HS 578T breast; 105% in the experiment on NCI/ADR-RES ovarian; 104% in the experiment on T-47D breast; 112% with BT-549 breast; 104% in the experiment on MDA-MB-435 melanoma. Further, the growth in the experiment on SW-620 colon is 101%; with MCF7 breast, 98.6%; in the experiment with HCT-116 colon it was 103%; in the experiment with HCC-2998 colon, 113%; in the experiment with KM12 colon, 114%.

In the case of `CCn1c2ccc(N(C)C)cc2c2cc(N(C)C)ccc21`, the growth in the experiment on RPMI-8226 leukemia was 80.4%; in the experiment with OVCAR-8 ovarian, 97.3%; in the experiment with OVCAR-5 ovarian it was 99.6%; in the experiment with OVCAR-4 ovarian it was 24.9%; with SK-OV-3 ovarian, 94.8%; with IGROV1 ovarian, 107%. In addition, the growth was 5.93% (active) with OVCAR-3 ovarian; 107% with HS 578T breast; 98.5% in the experiment with NCI/ADR-RES ovarian; 88.2% with T-47D breast; 96.6% in the experiment on BT-549 breast; 111% with MDA-MB-435 melanoma. Further, the growth in the experiment with SW-620 colon was 96.2%; in the experiment on MCF7 breast it was 86.4%; in the experiment with HCT-116 colon, 101%; with HCC-2998 colon it was 99.2%; in the experiment with KM12 colon, 92.8%.
